Several values for one entry are separate records, joined by “and”; a condition that tells them apart may be missing. Identical values can stand only once. The campaign covered roughly 5,500 compounds. About 2,000 (36%) were called active. Roughly 18% stayed inconclusive and do not appear here. No stated cut-off is given here; in the data, active means normalized growth mostly below about 0.91 (no sharp cut-off); inconclusive means no clear call, values can overlap the other calls; inactive means mostly above about 0.92. This is one part of the list.
Test: chemical genetic growth profiling, strain panel (AID 1159580);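 further: tested at 20 µM; growth read once vehicle control cultures reached saturation at 30 °C; 1 = growth at the plate median or of vehicle wells; lower values mean less growth of the strain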
Conditions: growth OD

Measured: normalized growth

O=C(O)CCCCCCCC(=O)O
inactive: S. cerevisiae deletion strains, locus YKL009W, strain mrt4, active compounds read low 0.937 | S. cerevisiae deletion strains, locus YKL068W, active compounds read low 1.01 | S. cerevisiae deletion strains, locus YKL085W, strain MDH1 (second series), active compounds read low 1 | S. cerevisiae deletion strains, locus YKL085W, strain MDH1, active compounds read low 1 | S. cerevisiae deletion strains, locus YKL160W, strain elf1, active compounds read low 1.04 | S. cerevisiae deletion strains, locus YKL190W, strain CNB1, active compounds read low 0.992 | S. cerevisiae deletion strains, locus YKR001C, strain vps1, active compounds read low 0.981 | S. cerevisiae deletion strains, locus YKR026C, strain gcn3, active compounds read low 1.01 | S. cerevisiae deletion strains, locus YKR091W, strain srl3, active compounds read low 0.996 | S. cerevisiae deletion strains, locus YLL001W, strain dnm1, active compounds read low 1.02 | S. cerevisiae deletion strains, locus YLL026W, active compounds read low 0.995 | S. cerevisiae deletion strains, locus YLL041C, strain sdh2, active compounds read low 0.993 | S. cerevisiae deletion strains, locus YLR027C, strain aat2, active compounds read low 1.01 | S. cerevisiae deletion strains, locus YLR039C, strain RIC1, active compounds read low 0.999 | S. cerevisiae deletion strains, locus YLR058C, strain SHM2, active compounds read low 0.978 | S. cerevisiae deletion strains, locus YLR102C, strain apc9, active compounds read low 0.99 | S. cerevisiae deletion strains, locus YLR113W, strain HOG1, active compounds read low 0.966 | S. cerevisiae deletion strains, locus YLR221C, strain rsa3, active compounds read low 1.01 | S. cerevisiae deletion strains, locus YLR258W, strain gsy2, active compounds read low 1.02 | S. cerevisiae deletion strains, locus YLR262C, strain YPT6 (second series), active compounds read low 0.981 | S. cerevisiae deletion strains, locus YLR262C, strain YPT6, active compounds read low 0.949 | S. cerevisiae deletion strains, locus YLR268W, strain sec22, active compounds read low 1.01 | S. cerevisiae deletion strains, locus YLR320W, strain mms22, active compounds read low 1 | S. cerevisiae deletion strains, locus YLR330W, strain CHS5, active compounds read low 0.995 | S. cerevisiae deletion strains, locus YLR342W, strain FKS1 (second series), active compounds read low 1.03 | S. cerevisiae deletion strains, locus YLR342W, strain FKS1, active compounds read low 1.01 | S. cerevisiae deletion strains, locus YLR357W, strain rsc2, active compounds read low 1.05 | S. cerevisiae deletion strains, locus YLR370C, strain arc18, active compounds read low 1.01 | S. cerevisiae deletion strains, locus YLR371W, strain rom2, active compounds read low 0.991 | S. cerevisiae deletion strains, locus YLR384C, strain iki3, active compounds read low 0.994 | S. cerevisiae deletion strains, locus YLR418C, strain cdc73, active compounds read low 1.02 | S. cerevisiae deletion strains, locus YML016C, strain PPZ1, active compounds read low 0.991 | S. cerevisiae deletion strains, locus YML032C, strain rad52, active compounds read low 0.972 | S. cerevisiae deletion strains, locus YML120C, strain ndi1, active compounds read low 1 | S. cerevisiae deletion strains, locus YML124C, strain tub3, active compounds read low 0.991 | S. cerevisiae deletion strains, locus YMR058W, strain fet3, active compounds read low 1.01 | S. cerevisiae deletion strains, locus YMR078C, strain ctf18, active compounds read low 0.983 | S. cerevisiae deletion strains, locus YMR125W, strain sto1, active compounds read low 1.03 | S. cerevisiae deletion strains, locus YMR129W, active compounds read low 1.01 | S. cerevisiae deletion strains, locus YMR205C, strain PFK2, active compounds read low 1.02 | S. cerevisiae deletion strains, locus YMR223W, strain ubp8, active compounds read low 1 | S. cerevisiae deletion strains, locus YMR231W, strain pep5, active compounds read low 1.01 | S. cerevisiae deletion strains, locus YMR263W, strain SAP30, active compounds read low 0.984 and 1.01 | S. cerevisiae deletion strains, locus YMR307W, strain GAS1, active compounds read low 1.12 | S. cerevisiae deletion strains, locus YNL067W, strain RPL9B, active compounds read low 0.996 | S. cerevisiae deletion strains, locus YNL071W, strain lat1, active compounds read low 1 | S. cerevisiae deletion strains, locus YNL128W, strain TEP1, active compounds read low 0.976 | S. cerevisiae deletion strains, locus YNL153C, strain GIM3, active compounds read low 0.986 and 1.02 | S. cerevisiae deletion strains, locus YNL175C, strain NOP13, active compounds read low 1.01 | S. cerevisiae deletion strains, locus YNL183C, strain NPR1, active compounds read low 0.945 | S. cerevisiae deletion strains, locus YNL197C, strain WHI3, active compounds read low 1.01 | S. cerevisiae deletion strains, locus YNL209W, strain ssb2, active compounds read low 1 | S. cerevisiae deletion strains, locus YNL224C, strain SQS1, active compounds read low 1 | S. cerevisiae deletion strains, locus YNL233W, strain BNI4, active compounds read low 0.994 | S. cerevisiae deletion strains, locus YNL248C, strain rpa49, active compounds read low 1.04 | S. cerevisiae deletion strains, locus YNL250W, strain rad50, active compounds read low 0.988 | S. cerevisiae deletion strains, locus YNL271C, strain bni1, active compounds read low 0.992 | S. cerevisiae deletion strains, locus YNL298W, strain CLA4, active compounds read low 0.926 | S. cerevisiae deletion strains, locus YNL307C, strain MCK1, active compounds read low 0.992 | S. cerevisiae deletion strains, locus YNL322C, strain KRE1 (second series), active compounds read low 1.04 | S. cerevisiae deletion strains, locus YNL322C, strain KRE1, active compounds read low 0.992 | S. cerevisiae deletion strains, locus YNR049C, strain mso1, active compounds read low 1.01 | S. cerevisiae deletion strains, locus YNR052C, strain pop2, active compounds read low 0.974 | S. cerevisiae deletion strains, locus YOL006C, strain TOP1, active compounds read low 1.02 | S. cerevisiae deletion strains, locus YOL012C, strain htz1 0.954 | S. cerevisiae deletion strains, locus YOL147C, strain pex11, active compounds read low 1 | S. cerevisiae deletion strains, locus YOR001W, strain rrp6, active compounds read low 1 | S. cerevisiae deletion strains, locus YOR061W, strain CKA2, active compounds read low 0.973 | S. cerevisiae deletion strains, locus YOR069W, strain VPS5, active compounds read low 0.998 | S. cerevisiae deletion strains, locus YOR070C, strain gyp1, active compounds read low 1.02 | S. cerevisiae deletion strains, locus YOR080W, strain dia2, active compounds read low 1.01 | S. cerevisiae deletion strains, locus YOR083W, strain WHI5 (second series), active compounds read low 1.02 | S. cerevisiae deletion strains, locus YOR083W, strain WHI5, active compounds read low 1 | S. cerevisiae deletion strains, locus YOR106W, strain vam3, active compounds read low 1.03 | S. cerevisiae deletion strains, locus YOR136W, strain idh2, active compounds read low 0.962 | S. cerevisiae deletion strains, locus YOR144C, strain elg1, active compounds read low 0.993 | S. cerevisiae deletion strains, locus YOR184W, strain ser1, active compounds read low 0.988 | S. cerevisiae deletion strains, locus YOR231W, strain MKK1, active compounds read low 0.973 | S. cerevisiae deletion strains, locus YOR265W, strain rbl2, active compounds read low 1.01 | S. cerevisiae deletion strains, locus YOR270C, strain vph1, active compounds read low 1.1 | S. cerevisiae deletion strains, locus YOR290C, strain snf2, active compounds read low 1.04 | S. cerevisiae deletion strains, locus YOR316C, strain cot1, active compounds read low 0.985 | S. cerevisiae deletion strains, locus YPL051W, strain arl3, active compounds read low 1.02 | S. cerevisiae deletion strains, locus YPL055C, strain LGE1, active compounds read low 0.957 | S. cerevisiae deletion strains, locus YPL078C, strain atp4, active compounds read low 1.03 | S. cerevisiae deletion strains, locus YPL106C, strain sse1, active compounds read low 0.996 | S. cerevisiae deletion strains, locus YPL240C, strain hsp82, active compounds read low 1.01 | S. cerevisiae deletion strains, locus YPL241C, strain CIN2, active compounds read low 0.997 and 1.01 | S. cerevisiae deletion strains, locus YPL256C, strain CLN2, active compounds read low 0.988 | S. cerevisiae deletion strains, locus YPR119W, strain clb2, active compounds read low 0.987 | S. cerevisiae deletion strains, locus YPR141C, strain kar3, active compounds read low 1 | S. cerevisiae deletion strains, locus YPR163C, strain tif3, active compounds read low 0.987 | S. cerevisiae deletion strains, locus YPR167C, strain met16, active compounds read low 0.99 | S. cerevisiae deletion strains, strain wtn01, active compounds read low 0.983 | S. cerevisiae strains, strain wild type, active compounds read low 0.999
